p53ts 39C kill = qHTS Screen for Compounds that Selectively Target Cancer Cells with p53 Mutations: Cytotoxicity of p53ts Cells at the Nonpermissive Temperature. H1299-p53A138V viability at 39C, ATP luminescence, 24 h. Potency, µM (series often up to 46.1 µM), inactives show top-dose activity change, negative = cell killing, most hits filed as cytotoxic. 130,000 compounds, 1.5% hits. AID 902, 2007; further: potency means the concentration at half of the fitted maximal effect; on the % scale 0 is the no-effect control and ±100 the full control effect; nearly all actives have a fitted effect of over 55% in size
Peg3 imprint = qHTS Assay for Compounds that Induce Erasure of Genomic Imprints; mouse ES Peg3-LacZ reporter, beta-gal luminescence, 40 h; Potency, µM (top dose mostly 60.7 µM), without a hit: at the top dose activity change, positive = activation, actives largely listed as activators; 110,000 compounds, 0.02% hits; AID 1948, 2009; further: potency means the concentration at half of the fitted maximal effect
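Imprint erasure is scored as LacZ activity from the silenced maternal Peg3 allele in feeder-free female ES cells cultured 40 h with LIF. Luminescence is normalized to in-plate negative controls and fitted to the Hill equation.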
p53ts 32C tox = qHTS Screen for Compounds that Selectively Target Cancer Cells with p53 Mutations: Cytotoxicity of p53ts Cells at the Permissive Temperature | H1299-p53A138V at 32C, ATP luminescence viability, 24 h | Potency, µM (series often up to 46.1 µM), for the others: at the highest dose activity change, negative = cytotoxicity, hits mostly cytotoxic | 130,000 compounds, 0.93% hits | AID 924, 2007;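 further: potency means the concentration at half of the fitted maximal effect; 0% = DMSO and -100% = full killing by reference compound; nearly all actives have a fitted effect of over 55% in size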
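ATP-content luminescence (ATPlite) read-out after 24 h compound exposure at 32C in H1299-p53A138V cells (600/well). Tested up to 46 uM. Normalized to DMSO (0%) and 100 uM tamoxifen (100% killing); Hill-fit AC50.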
GFP derepression = qHTS Assay for Epigenetic Modulators | mouse C127i GFP locus derepression, cytometry, 30 h | Potency, µM (highest dose often 46.1 µM), for the others: at the highest dose GFP derepression (activation) | 68,000 compounds, 0.09% hits; further: % of control where 0% means no effect
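Derepression screen: silenced CMV-GFP reporter in murine C127i cells, 30 h compound incubation at 37 C, washed cells imaged by laser-scanning cytometer to enumerate GFP-expressing objects of 20 to 120 um.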
HBB splice mod = qHTS Assay for Modulators of Hemoglobin Beta Chain Splicing | HBB splicing reporter cell assay, activation; EGFP reporter with mutant IVS2-654 intron; response scale: normalised to 500 nM splice-correcting PNA | AID 925, 2007 | 65,000 compounds, 0.06% hits | Potency, µM (top dose mostly 46.1 µM), inactives show at the top dose activation, hits mostly activators; further: potency means the concentration at half of the fitted maximal effect; 0% is about no effect
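HeLa cells stably expressing EGFP interrupted by mutant beta-globin intron 2 (IVS2-654), 500/well in 2% FCS. Treated with compound for 2 days at 37C. Splicing correction scored as total well GFP intensity (488 nm excitation, 500-520 nm emission); 500 nM antisense PNA served as control.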
UbGFP stabilizer = Ubiquitin-GFP Assay | Ubiquitin-GFP reporter cells, proteasome inhibition, GFP fluorescence; response scale: untreated = 0%, 10 µM MG-132 = 100% | Potency, µM (top dose mostly 45.9 µM), inactives show at the top dose activation (GFP accumulation), usual class: activators | 67,000 tested, under 10 active | AID 526, 2006; active means well fitted activation curve with a large enough effect, not every such curve was filed as active; inconclusive means small, poorly fitted or top-dose-only effect, or another doubt; inactive means no such curve, though single readings can be large or run the other way; further: potency means the concentration at half of the fitted maximal effect
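Reporter cells (U2OS, ubiquitin-G76V-GFP fusion) are plated overnight, then treated 4 hr at 37 °C with compound titrations from 46 uM down to 2.9 nM. Activity is scaled against untreated cells and 10 uM MG-132.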
Numbers without * were called inactive; ? = inconclusive; · = no result given; [ ] = remark or other dose. Only some compounds are listed: those with a hit (about 1.6% of all), similar ones and a draw of the others. Unless noted, the call rests on the fitted dose curve; in most records, active means well fitted curve in the direction sought with a large enough effect; inconclusive means small, poorly fitted or top-dose-only effect, or another doubt; inactive means no such curve, though single readings can be large; an effect the other way counts as inactive or inconclusive.

SMILES	p53ts 39C kill	Peg3 imprint	p53ts 32C tox	GFP derepression	HBB splice mod	UbGFP stabilizer
Cc1c(C(=O)Nc2ccc(C(=O)O)cc2)nnn1-c1ccccc1	?	-56.5%[10.9 µM]	10µM*	·	·	·
COc1ccc(CC(=O)NCc2nnc(SCCOc3ccccc3)n2C)cc1	8.8%	-0.3%	-15.9%	3.4%	2.0%	3.1%
Cc1ccc(C)c2c(SC(C)C(=O)NCc3ccco3)nc(-c3ccccc3)nc12 (stereo not given)	8.8%	·	0.9%	·	·	·
COc1ccc(Cl)cc1NC(=O)c1cc2ccccn2n1	-3.8%	-4.1%[10.9 µM]	-5.8%	·	·	·
CN(C)S(=O)(=O)c1ccc(Nc2ccc(O)c3c2C(=O)c2c([N+](=O)[O-])ccc(O)c2C3=O)cc1	-2.8%[9.22 µM]	?	-4.5%[9.22 µM]	13.8%[9.22 µM]	1.6%[9.22 µM]	2.0%[9.17 µM]
Nc1cc(C2CCCC2)nn1-c1ccccc1	?	-83.8%	12.6µM*	7.5%	-0.5%[57.5 µM]	1.7%
O=C(NCc1ccccc1F)c1cccs1	-1.4%	-4.2%	1.0%	0.0%	-2.1%	0.5%
Cc1ccc(NS(=O)(=O)c2ccc3nc(-c4ccccc4)[nH]c3c2)cc1Cl	12.6µM*	-14.8%[10.9 µM]	?	·	·	·
CCOC(=O)Nc1nnc(-c2ccccc2OC)s1	-7.9%	0.4%	-10.6%	0.0%	5.0%[0.369 µM]	10.3%
O=C1CCCc2nc(N3CCN(Cc4ccccc4)CC3)ncc21	-7.9%	-20.6%	3.6%	4.1%	-0.8%[1.84 µM]	8.6%
OCc1ccnc2c(O)cccc12	?	-17.4%	-23.0%	-2.6%	0.6%	0.0%
CCOc1ccc(NC(=O)Nc2cccc(C)n2)cc1	?	3.8%[10.9 µM]	-22.0%	·	·	·
COc1ccc2c(c1)sc1nc(-c3ccccc3)cn12	1.26µM*	-92.7%	0.631µM*	0.0%	3.8%[0.369 µM]	·
CCCCN(CC)CCNC(=O)c1cc2c(-c3ccc(Cl)cc3)nn(C)c2s1	15.8µM*	-5.4%[10.9 µM]	0.9%	·	·	·
Cc1ccccc1NC(=O)c1cnc2ccccn2c1=O	15.8µM*	·	10µM*	·	·	·
Cn1c(=O)c2cc(C(=O)NC3CCCCCC3)sc2c2ccccc21	7.94µM*	-9.6%[10.9 µM]	?	·	·	·
OCc1cc([C@@H](O)CNCCCCCCOCCCCc2ccccc2)ccc1O	12.6µM*	-16.1%	-1.7%	-1.4%	0.1%	1.9%
CCCc1nnc(NC(=O)c2nc(S(=O)(=O)Cc3ccc(C)cc3)ncc2Cl)s1	?	-12.9%[10.9 µM]	?	·	·	·
Cc1ccc(NC(=O)CSc2nc(=O)n(Cc3ccccn3)c3c2CCC3)cc1F	-7.5%	-7.4%[10.9 µM]	-7.9%	·	·	·
C1CCc2nnnn2CC1	12.2%	-6.8%	-12.9%	10.5%[20.6 µM]	2.0%[20.6 µM]	3.0%[20.5 µM]
Cc1cc(Cl)ccc1NC(=O)c1cc2ccccn2n1	5.01µM*	-16.8%[10.9 µM]	10µM*	·	·	·
CCN(CC)C(=O)C1CCCN(C/C(C)=C/c2ccccc2)C1 (stereo not given)	-1.7%	-4.6%	8.5%	2.5%	1.9%	6.0%
CC(C)Sc1ncc(Cl)c(C(=O)Nc2nnc(C(C)C)s2)n1	-26.9%	-5.2%[10.9 µM]	6.2%	·	·	·
CCC(C)NC(=O)c1c(F)c(F)c(F)c(F)c1F (stereo not given)	1.4%	·	-16.4%	·	·	·
CCCCOC(=O)c1ccc(NC(=O)c2sc3nc(C)cc(C)c3c2N)cc1	?	-11.8%[10.9 µM]	15.8µM*	·	·	·
